High-throughput results deposited in PubChem BioAssay by National Center for Advancing Translational Sciences (NCATS).
HP1b chromo inh = blocks HP1-beta chromodomain binding to methylated histone tails | AID 540317 | P83916 | Potency, µM (highest dose often 114 µM), without a hit: at the top dose activity change, negative = inhibition, usual class: inhibitors | AlphaScreen HP1-beta / biotin-H3K9me3 peptide binding | 390,000 tested, 0.56% active; note: nearly all actives have a fitted effect of over 70% in size
Target sequence (P83916 whole entry, looked up): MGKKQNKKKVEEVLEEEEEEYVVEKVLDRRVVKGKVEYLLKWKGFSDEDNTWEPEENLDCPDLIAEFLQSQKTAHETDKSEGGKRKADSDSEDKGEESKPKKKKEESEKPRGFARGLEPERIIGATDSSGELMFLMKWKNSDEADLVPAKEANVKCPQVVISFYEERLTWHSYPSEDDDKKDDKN
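HP1-beta protein (50 nM final) preincubated 30 min at room temperature with biotinylated H3(1-18)K9me3 peptide (50 nM) in PBS pH 7.4, 0.01% Tween-20, then compound added for 30 min. AlphaScreen streptavidin donor/nickel chelate acceptor beads (10 ug/mL final), 30 min dark, luminescence read.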
JMJD2A Tudor = blocks the human JMJD2A Tudor domain | AlphaScreen JMJD2A-Tudor / H3K4me3 peptide binding | Potency, µM (highest dose often 114 µM), inactives show at the top dose activity change, negative = inhibition, hits mostly inhibitors | 390,000 tested, 4.4% active; note: % is set by controls: 0 for no effect and ±100 for the full control effect; nearly all actives have a fitted effect of over 50% in size
Sfp inh = Sfp phosphopantetheinyl transferase inhibition; Potency, µM, for inactives: largest response in the series, negative = inhibition, hits mostly inhibitors; AID 1490; Biochemical Sfp PPTase activity, qHTS; 310,000 tested, 3.5% active; Q9F4F7;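 note: the enzyme is Sfp with the accession as filed and its product quenches rhodamine fluorescence; 0% = enzyme reaction without inhibitor and -100% = no enzyme wells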
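With Hepes-Na pH 7.6 buffer containing 10 mM MgCl2, Sfp (15 nM) modified BHQ-2-YbbR (12.5 uM) using rhodamine-CoA (5 uM). Two reads 30 minutes apart at 525/598 nm yielded each well's rate.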
PLK1 PBD inh = inhibitors of human PLK1 polo-box domain binding; Plk1 PBD binding of FITC phosphopeptide, fluorescence polarization; Potency, µM, for inactives: max response, negative = inhibition, hits mostly inhibitors; 360,000 tested, 2.8% active; P53350; note: series mostly up to about 57 µM; % is set by controls: 0 for no effect and ±100 for the full control effect; nearly all actives have a fitted effect of over 65% in size
BAZ2B inh = blocks human BAZ2B; Q9UIF8; AlphaScreen BAZ2B-H3K14Ac peptide displacement; Potency, µM (doses to about 114 µM), without a hit: at the top dose activity change, negative = inhibition, most hits filed as inhibitors; 360,000 tested, 4.4% active; note: % is set by controls: 0 for no effect and ±100 for the full control effect; nearly all actives have a fitted effect of over 60% in size
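Inhibition is scored as reduced AlphaScreen emission. The BAZ2B/b-H3(5-23)K14Ac complex (50 nM each) in PBS pH 7.4, 0.01% Tween-20 meets compound (up to 110 uM) for 30 min at RT before bead addition.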
G9a inh = G9a (human) methyltransferase inhibition | Q96KQ7 | G9a H3K9 monomethylation, AlphaScreen, 2 h | Potency, µM (highest dose often 102 µM), for inactives: top-dose activity, negative = inhibition, actives largely listed as inhibitors | 350,000 tested, 8.8% active; note: % is set by controls: 0 for no effect and ±100 for the full control effect; nearly all actives have a fitted effect of over 75% in size
Target sequence (Q96KQ7 913-1193 limits assumed): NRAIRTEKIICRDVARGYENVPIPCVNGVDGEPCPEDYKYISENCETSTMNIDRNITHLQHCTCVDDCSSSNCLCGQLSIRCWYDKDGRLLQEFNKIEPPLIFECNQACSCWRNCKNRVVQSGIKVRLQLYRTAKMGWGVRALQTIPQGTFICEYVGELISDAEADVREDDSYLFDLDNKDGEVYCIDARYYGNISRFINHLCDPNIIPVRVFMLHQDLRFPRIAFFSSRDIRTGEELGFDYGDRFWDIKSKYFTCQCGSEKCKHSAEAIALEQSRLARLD
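AlphaScreen read-out: biotin-H3K9 peptide (500 nM) methylation by 20 nM enzyme with 20 uM SAM, 2 h at room temperature after 15 min compound preincubation; anti-monomethyl H3K9 antibody plus donor/acceptor beads, 10 min dark.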
An asterisk follows results filed as active; ? = inconclusive; · = not tested or not shown; [ ] = dose if it differs, or a comment. An excerpt weighted towards active compounds, which were near 12% of everything screened. Calls come from the whole dose curve; as a rule, active = well fitted curve in the direction sought with a large enough effect; inconclusive = small, poorly fitted or top-dose-only effect, or another doubt; inactive = no such curve, though single readings can be large; an effect the other way counts as inactive or inconclusive. Potency is the fitted concentration of half-maximal effect.

SMILES	HP1b chromo inh	JMJD2A Tudor	Sfp inh	PLK1 PBD inh	BAZ2B inh	G9a inh
CCCCCC1(C)NC(=S)N(c2ccccc2)N1 (stereo not given)	-7%	50µM*	40µM*	-10%	?	?
CCCCNCc1cccn1-c1ccccc1	?	5µM*	-24%	-2%	71µM*	?
CN(/N=C/c1cccnc1)c1cnc2ccccc2n1	56%	-3%	14%	-10%	4%	25%
Cc1cc2cc(C(c3nnnn3Cc3ccco3)N3CCCCC3)c(=O)[nH]c2cc1C (stereo not given)	24%	-12%	40µM*	-21%	-6%	50µM*
CCCCc1nc2c(c3c1C[C@H](C)OC3)CN(C(=O)N[C@@H](C)c1ccccc1)CC2	·	·	-12%	·	·	·
O=C(Cc1c(F)cccc1Cl)Nc1cc(S(=O)(=O)N2CCOCC2)ccc1N1CCOCC1	33%	-19%	·	-3%	-6%	50µM*
O=C(CCN1C(=O)/C(=C\c2cccs2)SC1=S)Nc1ccc(C(=O)O)cc1	5%	?	13%	-4%	-14%	?
O=C(CSc1n[nH]c(=O)[nH]c1=O)Nc1ccc2c(c1)C(=O)c1ccccc1C2=O	11µM*	?	-17%	6.7µM*	50µM*	·
CC1(C)CC(CC(=O)NNc2nc(-c3ccccc3)cs2)C(=O)O1 (stereo not given)	?	?	5%	27µM*	-2%	-4%[59 µM]
O=C(NCCN1CCOCC1)C1(C(F)(F)F)C/C(=C/CCO)CCCO1 (stereo not given)	29%	-12%	6%	·	·	·
C=CCc1cc(Cl)ccc1OCCNCCOC	?	1µM*	-26%	-11%	50µM*	?
CC(=O)c1ccc(S(=O)(=O)NC2CCCCCCC2)cc1	23%	-14%	0%	-5%	-19%	15%
COc1ccc(Cl)cc1-c1nc(SCC(=O)N(C)C)n[nH]1	28%	-22%	18%	-2%	13%	-3%
COc1ccc(OC)c(S(=O)(=O)NCCc2sc(C)nc2C)c1	11%[57 µM]	-10%	·	·	3%	11%[59 µM]
CSc1nnc(-c2cc[n+](C)cc2)n1CCO	7%	89µM*	-1%	-2%	6%	7.9µM*
CC(=O)Nc1c(O)nc(SCC(=O)Nc2nnc(SCc3ccccc3)s2)[nH]c1=O	7%	?	35µM*	?	?	20µM*
COc1ccc(NC(=O)CSc2nc(-c3cc(OC)c(OC)c(OC)c3)[nH]c2-c2ccc(F)cc2)cc1	-6%	?	·	·	?	?
CCCCc1oc2ccccc2c1C(=O)c1cc(I)c(N(CC)CCOCC)c(I)c1	-6%	56µM*	·	·	·	·
CCC(=O)NC(c1ccc(OC)cc1)c1cc(Cl)c2cccnc2c1O (stereo not given)	46%	-15%	5%	-1%	-5%	-1%
CN1Cc2cc(C(=O)c3cc(Cl)cc(CSc4ncccn4)c3O)cnc2NC1=O	·	·	2%	·	-30%	50µM*
CC(C)(C)Cc1nnc(NC(=O)Cc2ccc([N+](=O)[O-])cc2)s1	?	?	40µM*	5.3µM*	3%	10µM*
CCN(CC)S(=O)(=O)c1ccc(NC(=O)CSc2nnc3c(n2)[nH]c2ccccc23)cc1	23%	-25%	·	·	·	·
CC1CCN(c2ccc(/C=N/n3nnnc3N)cc2[N+](=O)[O-])CC1	11%	-8%	11%	-6%	?	0%
O=C(O)c1ccc(Nc2nc3ccccc3n3cnnc23)cc1	49%	-2%	·	·	0%	4%[59 µM]
O=C(O)CCNc1cc(N2CCN(C(=O)c3ccco3)CC2)c2noc3c2c1C(=O)c1ccccc1-3	?	18µM*	-23%	49%	13µM*	10µM*
SMILES	HP1b chromo inh	JMJD2A Tudor	Sfp inh	PLK1 PBD inh	BAZ2B inh	G9a inh
C=CCNc1nc(C(=O)OCC(=O)Nc2ccccc2C(F)(F)F)cs1	17%	-4%	·	-3%	?	24%[12.7 µM]
CSc1sc(-c2n[nH]c(=S)n2C)c2c1C=CCC2	12%	?	50µM*	?	?	·
O=C(CSc1nnc(-c2ccccc2)c(-c2ccccc2)n1)NC1CCCCC1	4%	-19%	·	·	-8%	-36%[59 µM]
Cc1cccc(-c2oc(C)c(C)[n+]2[O-])c1	2%	45µM*	2%	-13%	-4%	?
COc1ccc(OC)c(-n2c(SCC(=O)N3CCc4ccccc43)nc3c(c2=O)SCC3)c1	26%	-23%	10%	0%	-1%	-4%[59 µM]
COc1ccccc1NC(=O)CSc1nnc(Cc2ccccc2)o1	7%	-20%	9%	-7%	2%	14µM*
N#Cc1c(Nc2ccccc2)sc(C(=O)c2ccccc2)c1N	-25%	?	-18%	-16%	?	10µM*
CC1CC2C3CC(F)C4=CC(=O)C=C[C@@]4(C)[C@@]3(F)C(O)C[C@]2(C)[C@]1(O)C(=O)COC(=O)C(C)(C)C (stereo not given in full)	·	·	12%	·	·	-30%[2.33 µM]
COc1cc(-c2cc(C(=O)Nc3ccccc3N3CCOCC3)c3ccccc3n2)cc(OC)c1OC	31%	-24%	9%	-5%	-16%	0%
OCC[C@@H]1C[C@H](O)[C@@H](O)[C@]2(Cc3ccccc3CCO2)O1	44%	-8%	10%	-2%	0%	·
CSC1=C(C#N)C(c2ccccc2Cl)C2=C(N1)c1ccccc1C2=O (stereo not given)	?	32µM*	-9%	?	-31%[57.1 µM]	16µM*
Cn1nnnc1Sc1ncnc2scc(-c3cccs3)c12	?	25µM*	·	·	10µM*	-21%[0.501 µM]
CC(NCC(O)COc1ccccc1)C1COc2ccccc2O1 (stereo not given)	23%	-7%	8%	1%	-17%	-11%
COc1ccccc1-c1cncnc1Nc1ccccc1	·	·	-1%	·	·	2%[0.501 µM]
Cc1cccc(NC(=O)CSc2cc(C(=O)c3nccn3C)c3ccccc3n2)c1	20%	?	15%	-4%	-6%	13µM*
CC(C)Cn1c(=O)c2ccccc2n2c(-c3ccc(Br)cc3)nnc12	-13%	?	·	·	-33%	-47%[59 µM]
Cc1ccc(-c2csc(NC(=O)C3CC=CCC3C(=O)O)c2C(=O)OC(C)C)cc1 (stereo not given)	5%	-31%	-5%	?	-32%	12%[12.7 µM]
Cc1ccc2cc(CN(Cc3ccc(F)cc3)Cc3nnnn3C3CCCC3)c(=O)[nH]c2c1	14%	-31%	22µM*	-1%	3%	14µM*
CC1CCc2nc3ncn(Cc4ccccc4F)c(=O)c3cc2C1 (stereo not given)	16%[57 µM]	-13%	·	·	-2%	14%[59 µM]
COc1ccc(NC(=O)c2nn(C)c3c2CS(=O)(=O)c2ccccc2-3)cc1Cl	28%	-19%	·	·	-5%	-30%[59 µM]
CSc1nnc2c(n1)c(C)nn2-c1cccc(C)c1	-35%	?	-16%	-19%	28µM*	10µM*
S=c1[nH]nc(COc2ccccc2)n1/N=C/C=C/c1ccco1	?	20µM*	56µM*	?	45µM*	·
S=c1[nH]nc(COc2ccc(Cl)cc2)n1-c1ccccc1	23%	-19%	13%	-3%	-5%	15%[0.501 µM]
CC(=O)Nc1ccc(CN(C)c2c(C)nc3ccc(C(=O)N(C)Cc4ccccc4)cn23)cc1	·	·	·	-6%	·	·
